Assay results reported in PubChem BioAssay AID1159580 (chemical genetic matrix, 2015).
Values joined by “and” are separate entries in the source; they are usually repeats but may differ in a detail not shown here. Identical values can stand only once. Screen size: about 5,500 compounds; about 2,000 (36%) were called active. Not shown: some 18% with an inconclusive outcome. Cut-off read from the data, not from the text of the source: active = normalized growth mostly below about 0.91 (no sharp cut-off); inconclusive = no clear call, values can overlap the other calls; inactive = mostly above about 0.92. This is one part of the list.

Assay: chemical genetic growth profiling, strain panel (AID 1159580);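 note: tested at 20 µM; growth read once vehicle control cultures reached saturation at 30 °C; 1 = growth at the plate median or of vehicle wells; lower values mean less growth of the strain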
Details: S. cerevisiae deletion strains, growth OD

Measured: normalized growth

C[C@@H]1O[C@@H](O[C@H]2CC[C@]3(C=O)C4CC[C@]5(C)[C@@H](C6=CC(=O)OC6)CC[C@]5(O)C4CC[C@]3(O)C2)[C@H](O)[C@H](O)[C@H]1O (stereo not given in full)
inactive: locus YAL021C, strain ccr4, active compounds read low 1.02 | locus YAL026C, strain drs2, active compounds read low 0.997 | locus YAL030W, strain snc1, active compounds read low 0.998 | locus YBL061C, strain skt5, active compounds read low 0.991 | locus YBR009C, strain hhf1, active compounds read low 0.979 | locus YBR021W, strain FUR4, active compounds read low 1.05 | locus YBR023C, strain chs3, active compounds read low 0.999 | locus YBR171W, strain sec66, active compounds read low 0.992 | locus YBR229C, strain ROT2, active compounds read low 0.962 | locus YBR231C, strain swc5, active compounds read low 0.987 | locus YBR279W, strain paf1, active compounds read low 1 | locus YCL011C, strain gbp2, active compounds read low 0.999 | locus YCL016C, strain dcc1, active compounds read low 0.996 | locus YCL029C, strain bik1, active compounds read low 0.985 | locus YCL061C, strain MRC1, active compounds read low 1 | locus YCL069W, strain vba3, active compounds read low 1.01 | locus YCR088W, strain abp1, active compounds read low 0.997 | locus YDL005C, strain med2, active compounds read low 0.999 | locus YDL035C, strain GPR1, active compounds read low 0.999 | locus YDL040C, strain nat1, active compounds read low 0.978 | locus YDL074C, strain BRE1, active compounds read low 1.05 | locus YDL101C, strain DUN1, active compounds read low 0.976 | locus YDL134C, strain PPH21, active compounds read low 0.989 | locus YDL185W, strain tfp1, active compounds read low 0.987 | locus YDL192W, strain arf1, active compounds read low 0.99 | locus YDR001C, strain nth1, active compounds read low 1 | locus YDR069C, strain doa4, active compounds read low 0.984 | locus YDR101C, strain arx1, active compounds read low 1.02 | locus YDR137W, strain rgp1, active compounds read low 1.01 | locus YDR150W, strain NUM1, active compounds read low 0.995 | locus YDR159W, strain sac3, active compounds read low 0.95 | locus YDR162C, strain NBP2, active compounds read low 0.934 | locus YDR195W, strain ref2 0.927 | locus YDR297W, strain sur2, active compounds read low 0.996 | locus YDR318W, strain mcm21, active compounds read low 0.979 | locus YDR334W, strain swr1, active compounds read low 0.998 | locus YDR335W, strain msn5, active compounds read low 1 | locus YDR388W, active compounds read low 0.999 | locus YDR392W, strain spt3, active compounds read low 0.88 | locus YDR502C, strain sam2, active compounds read low 0.982 | locus YEL003W, strain gim4, active compounds read low 0.999 | locus YEL037C, strain rad23, active compounds read low 1.01 | locus YEL061C, strain CIN8 (second series), active compounds read low 1 | locus YEL061C, strain CIN8, active compounds read low 0.996 | locus YER015W, strain faa2, active compounds read low 0.992 | locus YER016W, strain bim1, active compounds read low 0.99 | locus YER110C, active compounds read low 0.985 | locus YER111C, strain swi4, active compounds read low 0.988 | locus YER155C, strain BEM2 (second series), active compounds read low 0.978 | locus YER155C, strain BEM2, active compounds read low 1.01 | locus YER167W, strain BCK2, active compounds read low 0.999 | locus YFR010W, strain ubp6, active compounds read low 0.999 | locus YGL078C, strain dbp3, active compounds read low 0.989 | locus YGL086W, strain mad1, active compounds read low 1.04 | locus YGL167C, strain pmr1, active compounds read low 0.982 | locus YGL173C, strain kem1, active compounds read low 0.99 | locus YGL227W, strain vid30, active compounds read low 0.99 | locus YGL240W, strain doc1, active compounds read low 0.969 | locus YGL248W, strain PDE1, active compounds read low 0.976 | locus YGL253W, strain hxk2, active compounds read low 0.992 | locus YGR078C, strain PAC10, active compounds read low 0.974 | locus YGR135W, strain pre9, active compounds read low 0.966 | locus YGR229C, strain SMI1, active compounds read low 0.987 | locus YGR252W, strain gcn5, active compounds read low 0.953 | locus YHR013C, strain ard1, active compounds read low 0.954 | locus YHR027C, strain rpn1, active compounds read low 0.996 | locus YHR030C, strain SLT2, active compounds read low 1.01 and 0.997 | locus YHR079C, strain IRE1 (second series), active compounds read low 1.01 | locus YHR079C, strain IRE1, active compounds read low 0.992 | locus YHR094C, strain hxt1, active compounds read low 0.986 | locus YHR129C, strain ARP1, active compounds read low 1 | locus YHR142W, strain chs7, active compounds read low 1.03 | locus YHR200W, strain rpn10, active compounds read low 1 | locus YIL066C, strain RNR3, active compounds read low 0.984 | locus YIL073C, strain SPO22, active compounds read low 1.02 | locus YIL125W, strain kgd1, active compounds read low 0.988 | locus YIR030C, strain dcg1, active compounds read low 0.995 | locus YJL092W, strain hpr5, active compounds read low 1 | locus YJL095W, strain BCK1 (second series), active compounds read low 0.998 | locus YJL095W, strain BCK1, active compounds read low 0.965 and 0.985 | locus YJL115W, strain asf1, active compounds read low 0.999 | locus YJL129C, strain trk1, active compounds read low 1.01 | locus YJL134W, strain LCB3, active compounds read low 0.994 | locus YJL154C, strain vps35, active compounds read low 1.01 | locus YJL164C, strain tpk1, active compounds read low 1.01 | locus YJL166W, strain qcr8, active compounds read low 0.99 | locus YJL168C, strain set2, active compounds read low 0.99 | locus YJL187C, strain SWE1 (second series), active compounds read low 0.97 | locus YJL187C, strain SWE1, active compounds read low 1 | locus YJR043C, strain POL32, active compounds read low 0.99
